Compound activity as filed in PubChem BioAssay.
Rows were chosen to be rich in hits. Some 11% of all compounds tested hit in one or more screens of this group.
Gal4-VP16 FLuc: Gal4-VP16 reporter inhibition counter-screen. Drosophila S2 Gal4-VP16 UAS-luciferase, luminescence, 20 h. Potency, µM (doses to about 53.6 µM), hits mostly inhibitors. 310,000 compounds, 3.5% hits. AID 2546;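 also: Gal4-VP16 expression switched on by copper sulfate through the metallothionein promoter; nearly all actives have a fitted effect of over 50% in size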
MCF10A rereplic: DNA re-replication induction in MCF 10a cells. MCF 10A DNA re-replication, Hoechst nuclear intensity, 48 h. Potency, µM (series often up to 46.1 µM), usual class: activators. 350,000 compounds, 2.9% hits. AID 624296; also: nearly all actives have a fitted effect of over 50% in size
SW480 rerep: DNA re-replication induction in SW480 cells; SW480 DNA re-replication, Hoechst DNA content imaging, 48 h; Potency, µM (top dose mostly 46.1 µM), usual class: activators; 340,000 compounds, 1.8% hits; AID 624297; also: nearly all actives have a fitted effect of over 55% in size
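Readout is total intensity of Hoechst-stained nuclei, excited at 405 nm and collected at 500-530 nm. Compound treatment lasted 48 hr at 37 C in 5% CO2 before staining.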
IL1B secr inh: inflammasome signaling inhibition, IL-1 beta readout | THP-1 LPS/ATP IL-1B secretion, AlphaLISA, 16 h; active compounds read low | 360,000 compounds, 4.7% hits | AID 743279 | activity change, % at 57.5 µM; in the data active = activity change below about -50%; inconclusive = mostly about -30% to -49%
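Secreted IL-1B measured by AlphaLISA bead assay after 16 h compound exposure of THP-1 cells; compounds (final up to 57.5 uM) added 1 h before LPS (250 ng/mL) and ATP (1.25 mM) stimulation; lower signal means less secretion.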
RORgamma inh: ROR gamma (mouse) transcription inhibition. Drosophila S2 Gal4-RORgamma UAS-luciferase reporter, 20 h. 310,000 compounds, 5.4% hits. Potency, µM (series often up to 53.6 µM), hits mostly inhibitors; also: nearly all actives have a fitted effect of over 60% in size
Target sequence (P51450 whole entry, looked up, the tested form may be a part): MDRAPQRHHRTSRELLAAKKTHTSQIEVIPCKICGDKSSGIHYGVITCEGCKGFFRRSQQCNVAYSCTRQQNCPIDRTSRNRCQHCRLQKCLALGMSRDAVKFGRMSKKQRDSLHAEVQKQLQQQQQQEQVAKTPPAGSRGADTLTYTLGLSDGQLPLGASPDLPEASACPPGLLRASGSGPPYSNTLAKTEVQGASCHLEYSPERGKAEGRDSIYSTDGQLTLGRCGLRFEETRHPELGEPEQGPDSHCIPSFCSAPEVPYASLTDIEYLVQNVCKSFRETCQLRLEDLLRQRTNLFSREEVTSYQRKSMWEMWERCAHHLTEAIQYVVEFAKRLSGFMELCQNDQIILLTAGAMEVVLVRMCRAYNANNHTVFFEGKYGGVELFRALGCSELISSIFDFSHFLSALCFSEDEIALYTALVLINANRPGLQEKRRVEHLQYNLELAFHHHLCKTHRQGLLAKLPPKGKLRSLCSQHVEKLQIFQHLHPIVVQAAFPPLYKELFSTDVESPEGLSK
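ROR gamma transcriptional activity was tracked as Gal4-UAS luciferase output in stably transfected Drosophila Schneider cells, with compound added 1 hr before 700 uM copper sulfate induction and a 20 hr ambient-temperature incubation.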
Hits are given with their value; 0 = inactive; ? = inconclusive; - = no result shown; [ ] = another dose, or the depositor's remark. Unless noted, calls follow the shape of the dose curve; as a rule, active = well fitted curve in the direction sought with a large enough effect; inconclusive = small, poorly fitted or top-dose-only effect, or another doubt; inactive = no such curve, though single readings can be large; an effect the other way counts as inactive or inconclusive.

SMILES	Gal4-VP16 FLuc	MCF10A rereplic	SW480 rerep	IL1B secr inh	RORgamma inh
COc1ccc(/C=N/Nc2nc(C)nc(N)n2)cc1	0	0	0	0	0
O=[N+]([O-])c1ccc(O)c(-c2nc(-c3ccccc3)c(-c3cccs3)[nH]2)c1	11µM	?	?	0	0
O=C(CCC(=O)NCc1ccccc1)NCc1ccccc1	0	0	0	0	0
CC1CCCC/C1=N\NC(=S)Nc1ccccc1 (stereo unspecified)	0	0	0	0	0
COc1ccc(C2c3cc4c(cc3OC(NNC(N)=O)C2C)OCO4)cc1 (stereo unspecified)	-	?	?	0	-
COc1cc(CNC(C)c2ccccc2)cc(Br)c1OCc1ccc(F)cc1 (stereo unspecified)	?	?	?	-94.2	0[1.91 µM]
Cc1cc(C)n(CC(=O)n2nc(C)cc2C)n1	0	0	0[9.22 µM]	0	0.32µM
O=C(CSc1ccc(-c2ccco2)nn1)c1ccc(F)cc1	0	0	0	0	0
O=C(N/N=C/c1cccnc1)c1cc(O)c(O)c(O)c1	0	0	0	0	0
Nc1nc2c(ncn2[C@@H]2O[C@H](CNS(=O)(=O)c3cccnc3)[C@@H](O)[C@H]2O)c(=O)[nH]1	-	-	-	0	-
Cc1ccccc1/C=N/n1c(COc2ccccc2)n[nH]c1=S	?	0	0	0	4.5µM
COC(=O)c1ccc(Cn2c(C)c(C(=O)NCc3ccco3)sc2=O)o1	-	-	-	-56.1	-
C=CCn1c(COc2cccc(C)c2)nnc1SCC(=O)NC(=O)NCc1ccco1	?	18.4µM	0	0	?
O=C1C2C3C=CC(CNS(=O)(=O)c4ccccc4[N+](=O)[O-])(O3)C2C(=O)N1c1ccccc1 (stereo unspecified)	11µM	21µM	?	0	?
COc1cccc(Cn2c(=O)c(-c3cc(F)cc(F)c3)nc3cnc(N4CCNCC4)nc32)c1	?	-	-	-	2.8µM
Cc1cc2ccc(=O)oc2cc1OC[C@@H](O)C(C)(C)O	0	-	-	-	0
CC(=O)c1cccc(NC(=O)CCc2nc3sc4c(c3c(=O)[nH]2)CCCC4)c1	-	?	0	0	-
O=C(Cc1ccc([N+](=O)[O-])cc1)NCc1cccnc1	0	0	0[9.22 µM]	0	0
CC(=O)c1sc(NC(=O)c2cc(-c3ccccc3)nn2-c2ccccc2)nc1C	?	?	0	-61.3	0[10 µM]
CC(=O)Oc1ccc2c3c(c(=O)oc2c1C)CCCC3	0	21µM	0	0	0
CC(C)(C)c1ccc(/C=N/OCC(=O)NCc2ccccc2)cc1	?	?	?	0	?
O=c1cc(-c2ccccc2)[nH]c2cc(Cl)ccc12	0	1.64µM	0.731µM	0	0
COc1ccc2[nH]c(CN3CCN(CC=C(C)C)C(CCO)C3)c(C)c2c1 (stereo unspecified)	0	16µM	0	0	0
Cc1ccc(C)c(NC(=S)N2CCC(NC(=O)C3CCCCC3)CC2)c1	0	0	0	0	0
CCNC(=O)C1(C)CCCN(C(=O)Cc2ccc(OC)c(OC)c2)C1 (stereo unspecified)	-	-	-	0	-
SMILES	Gal4-VP16 FLuc	MCF10A rereplic	SW480 rerep	IL1B secr inh	RORgamma inh
COCCCNC(=O)c1c(NC(=O)C2COc3ccccc3O2)sc2c1CCCC2 (stereo unspecified)	0	?	0	0	0
CCCNC(=O)OC[C@@H]1O[C@H](CCO/N=C(\C)CCN2CCc3nc(-c4ccccc4)c(-c4ccccc4)cc3C2)C=C[C@@H]1Oc1ccc(OC)cc1	0[10 µM]	-	-	-	0[10 µM]
CC1CCCN(c2ccc(C(=O)Nc3ccc4c(c3)OCO4)cc2[N+](=O)[O-])C1 (stereo unspecified)	0	0	0	-66	?
O=S1(=O)C=C(Sc2nc3cc(Cl)ccc3o2)c2ccccc21	2.51µM	?	?	-118.9	5.62µM
COc1ccc(-c2ccc(OC)c(C3C4C=CCC(C)C4C(=O)N3Cc3ccccc3)c2)cc1OC (stereo unspecified)	0	-	-	-	0
Cc1ccc(NC(=S)N2CCC(c3ccc(C)cc3)C2)cc1 (stereo unspecified)	20µM	0	0	0	10µM
Cc1ccc(CNc2oc(COc3ccccc3Cl)nc2C#N)cc1	0	4.1µM	12µM	0	0
CN(C)CCN(C(=O)C1CCN(S(=O)(=O)c2cccs2)CC1)c1nc2ccccc2s1	-	0	0	0	-
OC(c1ccc(F)cc1)C(CN1CCOCC1)c1ccccc1 (stereo unspecified)	0	?	0	0	0
CC(C)(C)C(=O)Nc1nnc(Cc2ccccc2)s1	0	0	0	0	12.6µM
Cc1cc(Cl)ccc1-c1cc2nc(NCCCN(C)C)n(C)c(=O)c2s1	-	-	-	0	-
Cc1cc(C)c2cc(CN(CCCN(C)C)C(=S)NCc3ccccc3)c(=O)[nH]c2c1	?	0	0	-73	?
CCCNC(=O)C1(C)CCN(C(=O)COc2ccc(Cl)cc2Cl)C1 (stereo unspecified)	-	-	-	0	-
CN1CCC(Oc2ccccc2Sc2ccc(C(F)(F)F)cc2)CC1	0	8.2µM	?	0	0
Cc1ccc(Cl)cc1NC1=C/C(=N\S(=O)(=O)c2cccs2)c2ccccc2C1=O	5µM	0.65µM	2.9µM	-99	0
CC(=O)Nc1ccc(S(=O)(=O)N2CCN(CC(O)COc3ccc4ccccc4c3)CC2)cc1 (stereo unspecified)	?	0	0	-61	0
COC(=O)c1cc(NC(=O)c2cc(-c3ccc(OC)cc3)oc2C(F)(F)F)ccc1N1CCOCC1	?	0	0	0	0
Cc1ccc(NC2=Nc3ccccc3N3C2=Nc2c(c(C)nn2-c2ccccc2)C3c2ccc(O)c(O)c2)cc1 (stereo unspecified)	0	?	9.2µM	0	0
Cn1c(=O)[nH]c(=O)c2c1nc(N1CCCC1)n2CCCSc1nc2ccccc2o1	0	0	0	0	0
Cn1cc(Br)c(C(=O)NN2C(=O)C3C(C2=O)C2C=CC3C23CC3)n1 (stereo unspecified)	0	0.73µM	0	0	0
CCCS(=O)(=O)NC(=O)C1(C)CCCN(C(=O)c2nc3ccccc3s2)C1 (stereo unspecified)	-	-	-	0	-
COc1cc2c(cc1OC)[C@@H]1O[C@](CCCCN3C(=O)c4ccccc4C3=O)(C2)Oc2cc(C)n(-c3ccccc3)c(=O)c21	0[10 µM]	-	-	-	0[10 µM]
N#Cc1ccc(-c2ccco2)nc1SCC(=O)c1ccc(Cl)cc1	0	7.9µM	0	0	0
O=C(c1csnn1)N1CCC2(CC1)CCN(c1cccc(-c3ccccc3)c1)CC2	0	-	-	-	0
CCOc1cc(C(=O)NC(=S)Nc2nc(C)cc(C)n2)cc(OCC)c1OCC	?	0	0	0	11µM
COc1cccc(CN(C)C(=O)CCNC(=O)c2ccco2)c1	-	0	0	0	-
Oc1nc(Nc2cccc(Cl)c2)sc1/C=C1\C=Nc2ccccc21	?	7.3µM	?	?	?
